# Measured values published in PubChem BioAssay (NCATS).
# A number with no mark means an inactive call. Records with an inconclusive call do not appear. Entries that show only a call come without a potency. The source made the active and inactive calls. Unless noted, calls come from the whole dose curve; as a rule, active = well fitted cell-killing curve with a large enough effect; inconclusive = small, poorly fitted or top-dose-only effect; inactive = flat fitted curve, though single readings scatter.
# Columns and labels:
# [1] = Cell Viability - LYMP2-025 (AID 976); note: series mostly up to about 92 µM
# Outline: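 Luminescent ATP readout after 24 hr treatment of a human lymphoblastoid line (LYMP2-025, 2500 cells/well, 37 C). Reagent developed 30 min at room temperature; AC50 fitted with the Hill equation.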
# [2] = Cell Viability - LYMP2-002 (AID 977);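 note: compound exposure lasted 24 h at 37 °C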; note: potency is the fitted concentration of half-maximal effect
# Outline: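 Human lymphoblastoid cells, 2500/well, complete medium; 5 h 37 C settle; compound 24 h 37 C; CellTiter-Glo, 30 min RT; luminescence. Decrease in ATP = cytotoxicity; AC50 via Hill equation.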
# [3] = Cell Viability - LYMP2-006 (AID 978); note: nearly all actives have a fitted effect of over 60% in size; note: potency is the fitted concentration of half-maximal effect
# Outline: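 Human lymphoblastoid cells (LYMP2-006), 2500/well in complete medium, were treated with compound for 24 hr at 37 C. Cellular ATP was read by CellTiter-Glo luminescence after 30 min, and AC50 values came from Hill-equation fits of concentration-response data.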
# [4] = Cell Viability - LYMP2-007 (AID 979);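 note: cells exposed to compound for 24 h before reading; nearly all actives have a fitted effect of over 60% in size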; note: potency is the fitted concentration of half-maximal effect
# Outline: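 Measured via luciferase-based ATP quantitation: lymphoblastoid cells, 24 hr compound exposure at 37 C, AC50 from Hill fits.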
# [5] = Cell Viability - LYMP2-008 (AID 980); note: nearly all actives have a fitted effect of over 60% in size; note: potency is the fitted concentration of half-maximal effect
# Outline: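 Measured: ATP-dependent luminescence, proportional to viable cell number, in human lymphoblastoid cells treated 24 hr with compound in complete culture medium. Values are AC50s from Hill-equation modelling of qHTS titrations.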
# [6] = Cell Viability - LYMP2-010 (AID 981); note: nearly all actives have a fitted effect of over 55% in size; note: potency is the fitted concentration of half-maximal effect
# Outline: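 This 24 hr viability screen uses LYMP2-010 lymphoblastoid cells, quantifies ATP via luciferase luminescence, and derives AC50 from Hill fits of qHTS concentration-response data.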
# [7] = Cell Viability - LYMP2-012 (AID 982);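 note: cellular ATP by luciferase luminescence where a drop means cytotoxicity; cells exposed to compound for one day before reading; nearly all actives have a fitted effect of over 55% in size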
# [8] = Cell Viability - LYMP2-014 (AID 983); note: nearly all actives have a fitted effect of over 50% in size; note: potency is the fitted concentration of half-maximal effect
# Outline: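 Quantitative HTS in lymphoblastoid cells: 24 hr compound exposure, then CellTiter-Glo ATP luminescence. Positive control was tetraoctylammonium bromide, 6.4pM to 92 uM.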
# [9] = Cell Viability - LYMP2-016 (AID 984); note: nearly all actives have a fitted effect of over 55% in size
# Outline: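 Human lymphoblastoid LYMP2-016 cells, 2500 per well, treated with compounds for 24 h at 37 C. Viability read as intracellular ATP by CellTiter-Glo luminescence after 30 min at room temperature; AC50 from Hill fits of concentration-response.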
# [10] = Cell Viability - LYMP2-018 (AID 985); note: nearly all actives have a fitted effect of over 50% in size; note: potency is the fitted concentration of half-maximal effect
# Outline: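 In this qHTS viability assay, cells are treated for 24 hr and cellular ATP is quantified by luciferase-based luminescence, with tetraoctylammonium bromide as positive control.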
# [11] = Cell Viability - LYMP2-020 (AID 986); note: series mostly up to about 92 µM; nearly all actives have a fitted effect of over 55% in size
# Outline: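 Cells at 2500 per well receive a 24 hr compound exposure at 37 C. Viability is measured as ATP-dependent luciferase luminescence, with AC50 modeled from qHTS concentration-response curves.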
# [12] = Cell Viability - LYMP2-022 (AID 987); note: nearly all actives have a fitted effect of over 55% in size; note: potency is the fitted concentration of half-maximal effect
# Outline: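 In this qHTS cytotoxicity screen, compound titrations were incubated 24 hr at 37 C with human lymphoblastoid cells in complete medium. Luciferase-based ATP luminescence provided the viability signal.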
# [13] = Cell Viability - LYMP2-024 (AID 988); note: nearly all actives have a fitted effect of over 60% in size; note: potency is the fitted concentration of half-maximal effect
# Outline: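 Cells at 2500 per well received compound for 24 hr after a 5 hr settling period. Viability was scored by CellTiter-Glo luminescence, with AC50 from Hill fits.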
# [14] = Cell Viability - LYMP2-026 (AID 989); note: nearly all actives have a fitted effect of over 50% in size
# Outline: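 Acute toxicity screen in complete culture medium, with 24 hr compound exposure at 37 C. Viability read as cellular ATP via luciferase reaction, with tetraoctylammonium bromide (6.4pM to 92 uM) as positive control.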
# [15] = Cell Viability - LYMP1-002 - Assay at 24 hr (AID 993); note: potency is the fitted concentration of half-maximal effect
# Outline: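 Viability was judged from intracellular ATP using a luciferase read-out, following a 24-hour compound incubation at 37 C of lymphoblastoid cells seeded at 2500 per well. Concentration-response data were fitted to the Hill equation for AC50.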
# [16] = Cell Viability - LYMP1-002 - Assay at 40 hr (AID 994); note: nearly all actives have a fitted effect of over 60% in size; note: potency is the fitted concentration of half-maximal effect
# Outline: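 Concentration-dependent ATP loss after 40 hr treatment at 37 C defined toxicity; AC50 values were obtained by fitting the standard Hill equation.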
# [17] = molecular target: Estrogen receptor (Homo sapiens) (UniProt P03372); experiment: qHTS assay for small molecule agonists of estrogen receptor alpha signaling (AID 588514; calls by dose curve; note: nearly all actives have a fitted effect of over 70% in size)
# Sequence of Estrogen receptor (Homo sapiens) (P03372 whole entry, looked up): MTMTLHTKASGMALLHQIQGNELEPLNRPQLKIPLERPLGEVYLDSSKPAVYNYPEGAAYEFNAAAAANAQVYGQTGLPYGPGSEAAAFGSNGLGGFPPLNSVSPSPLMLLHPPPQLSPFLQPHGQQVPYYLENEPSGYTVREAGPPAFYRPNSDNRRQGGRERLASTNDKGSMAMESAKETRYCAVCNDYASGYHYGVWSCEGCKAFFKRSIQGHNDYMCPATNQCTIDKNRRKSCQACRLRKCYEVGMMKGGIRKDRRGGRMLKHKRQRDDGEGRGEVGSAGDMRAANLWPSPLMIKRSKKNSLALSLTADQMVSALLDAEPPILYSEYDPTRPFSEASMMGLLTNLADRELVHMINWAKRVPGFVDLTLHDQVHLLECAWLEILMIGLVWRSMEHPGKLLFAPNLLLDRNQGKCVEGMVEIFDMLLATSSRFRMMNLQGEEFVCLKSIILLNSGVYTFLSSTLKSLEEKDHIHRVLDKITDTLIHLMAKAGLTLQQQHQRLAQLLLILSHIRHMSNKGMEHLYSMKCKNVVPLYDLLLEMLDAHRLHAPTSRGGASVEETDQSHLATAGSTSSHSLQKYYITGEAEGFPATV
# Outline: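 Fluorescence from CCF4 cleavage reports ER-alpha-driven beta-lactamase expression in HEK 293 cells treated 18 hrs at 37 C. Data normalized to 17-beta-estradiol (20 nM) and DMSO, fitted to Hill equation.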
# [18] = molecular target: Estrogen receptor (Homo sapiens) (UniProt P03372); experiment: qHTS assay for small molecule antagonists of estrogen receptor alpha signaling (AID 588513; active = well fitted curve in the direction sought with a large enough effect in the signal ratio, with a control signal flat, not every such curve was filed as active; the % refers to the signal ratio)
# Outline: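 ER-alpha-UAS-bla GripTite HEK 293 cells in 2% charcoal/dextran-treated FBS medium; compounds titrated (1:2, duplicate), then stimulated with 0.5 nM 17-beta-estradiol for 18 h at 37C. CCF4 beta-lactamase fluorescence; Hill-fit IC50 and efficacy.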
Structure (SMILES),Potency [1],Potency [2],Potency [3],Potency [4],Potency [5],Potency [6],Potency [7],Potency [8],Potency [9],Potency [10],Potency [11],Potency [12],Potency [13],outcome [14],Potency [15],Potency [16],Potency [17],outcome [18]
OC(CCl)CCl,inactive,inactive,inactive,inactive,inactive,inactive,inactive,inactive,inactive,inactive,inactive,inactive,inactive,inactive,inactive,inactive,inactive,
Cc1cccc(C)c1,inactive,inactive,inactive,inactive,inactive,inactive,inactive,inactive,,inactive,inactive,inactive,,,,inactive,inactive,inactive
CCCCC(=O)N(C)C,inactive,inactive,inactive,inactive,inactive,inactive,inactive,inactive,inactive,inactive,,inactive,inactive,,inactive,inactive,inactive,
N#CC1(O)CCCCC1,inactive,inactive,inactive,inactive,inactive,inactive,inactive,inactive,inactive,inactive,inactive,inactive,inactive,inactive,,inactive,,
[O-]/[N+](=N\O)c1ccccc1,inactive,inactive,inactive,inactive,inactive,inactive,inactive,inactive,inactive,inactive,inactive,inactive,inactive,inactive,inactive,inactive,inactive,
C=CCCCC,inactive,inactive,inactive,inactive,inactive,inactive,inactive,inactive,inactive,inactive,inactive,inactive,inactive,inactive,inactive,inactive,inactive,
CC1=C(/C=C/C(C)=C/C=C/C(C)=C\C=O)C(C)(C)CCC1,,50.1 µM (active),50.1 µM (active),50.1 µM (active),50.1 µM (active),39.8 µM (active),,63.1 µM (active),,50.1 µM (active),,39.8 µM (active),31.6 µM (active),,63.1 µM (active),50.1 µM (active),,
CCCC=O,inactive,inactive,inactive,inactive,inactive,inactive,inactive,inactive,inactive,inactive,inactive,inactive,inactive,inactive,inactive,inactive,,
CC(C)N(C)C,inactive,inactive,inactive,inactive,inactive,inactive,inactive,inactive,inactive,inactive,inactive,inactive,inactive,inactive,inactive,,inactive,inactive
Cc1cc(C)c(N)cc1C,inactive,inactive,inactive,,inactive,inactive,inactive,inactive,inactive,inactive,inactive,inactive,inactive,inactive,inactive,,inactive,
